The values below come from ChEMBL document CHEMBL3433997, “St. Jude Leishmania screening dataset” (2016).

The assay concerns the target Hexose transporter 1 (Plasmodium falciparum) (UniProt O97467). As to the kind of experiment: ST_JUDE_LEISH: Cytotoxicity at 2uM final concentration against transgenic Leishmania Mexicana promastigotes LmPfHT that are glucose transport deficient and complemented with the Plasmodium falciparum hexose transporter. Activity is measured by DNA content using SYBR green in vitro. It is filed as functional.
As to `N#Cc1cccc(NC(=O)c2cccc(S(=O)(=O)NC3CCN(CC4CCCCC4)C3)c2)c1` (stereo not given), the inhibition was 1.11%.

As to `CCCCCCNC(=O)C1Cc2c([nH]c3ccc(C)cc23)C2(CCN(CCc3ccccc3)CC2)N1` (stereo not given), the inhibition was determined as 1.61%.

Consider `Clc1cccc(Nc2ccc3c(N4CCCCC4)ncnc3n2)c1`, for which the inhibition came out at 10.8%.

With `COc1ccc2nccc([C@@H](O)CN3CCC(NC(=O)C(c4ccsc4)N4CCN(c5ccccc5OC)CC4)CC3)c2c1` (stereo not given in full), the inhibition came out at 1.41%.

For the compound `O=c1cc(NC[C@H]2CCC[C@@H]2NC2CCCc3c2[nH]c2ccccc32)[nH]c2ccccc12` (stereo not given in full), the inhibition was -1.31%.

For `CCc1ccc2nc(-c3ccc(F)cc3)nc(SCC(=O)Nc3sc(C)c(C)c3C#N)c2c1`, the inhibition is 7.28%.

For the compound `C[C@H](Nc1c(Nc2ccc3[nH]ccc3c2)c(=O)c1=O)C1CCCCC1`, the inhibition is 0.15%.

In the case of `Nc1nc(O)c2cc(CN(C=O)c3ccc(C(=O)N[C@@H](CCC(=O)O)C(=O)O)cc3)ccc2n1`, the inhibition was 4.17%.

Take `CN1CCC[C@H]1COc1ccc(CN2CC[C@H](NC(=O)c3ccc(Cl)c(Cl)c3)C2)c2ccccc12`: the inhibition amounted to 8.86%.

With `O=C(NC1CCN(Cc2ccccc2)CC1)c1ccc(-c2nc3cc(Cl)c(Cl)cc3[nH]2)s1`, the inhibition was found to be 1.08%.

In the case of `O=C(c1cc(C(=O)Nc2ccccc2)c(=O)n(-c2ccccc2)c1)c1cc(Cl)ccc1O`, the inhibition came to 3.56%.

`Cc1sc(CNCCCNc2cc(=O)c3ccccc3[nH]2)cc1Br`: the inhibition was determined as 0.97%.

Take `O=c1cc(NCCCNCc2ccc(Cl)c(Cl)c2)[nH]c2cc(F)cc(F)c12`: the inhibition turned out to be 2.15%.

For `CCCCCCN1CCC(NCc2ccc(C(F)(F)F)cc2)CC1`, the inhibition is 1.54%.

Take `COc1ccc(Nc2ncc3c(-c4cccc(NC(=O)c5ccc(N)cc5)c4)c[nH]c3n2)cc1OC`: the inhibition came out at 8.84%.

As to `CCOC(=O)c1c(C)n(-c2ccccc2)c2ccc(OC(=O)c3ccc(S(=O)(=O)N(CC)CC)cc3)cc12`, the inhibition turned out to be 5.12%.

Turning to `CC(C)Nc1ccc(Nc2ccnc3cc4ccccc4cc23)cc1`, the inhibition amounted to 4.38%.

For the compound `COc1cc2nc(NCCc3ccccc3)nc(N(C)Cc3ccccc3)c2cc1OC`, the inhibition came out at 5.4%.

Regarding `Cc1nc(C)n(CC(=O)Nc2cccc(-c3cccc(-c4nc5cc(C(F)(F)F)ccc5[nH]4)c3)c2)n1`, the inhibition worked out at 9.76%.

As to `O=C(Nc1cccc(CN2CCCN(Cc3cccc(Cl)c3)CC2)c1)c1ccc(Br)cc1`, the inhibition came out at 7.39%.

For `Clc1ccc2c(NCCNc3ccnc4cc(Cl)ccc34)ccnc2c1`, the inhibition was -2.22%.

On to `CCOc1c(Br)cc(Cl)cc1CNCCCNc1nc2ccccc2[nH]1`, for which the inhibition was found to be 1.74%.

For the compound `CCC[C@@H]([C@@H](CC1CCCCC1)C(=O)N[C@H](C(=O)Nc1nccs1)C(C)(C)SCCNC(=O)OCC)N(O)C=O`, the inhibition turned out to be 4.46%.

For `CN(C)CCOc1ccc(/C(=C(/CCCn2ccnc2)c2ccccc2)c2ccc(O)cc2)cc1`, the inhibition came out at 6.01%.

Regarding `Cc1cc(-c2ccnc(Nc3cccc(C#N)c3)n2)cc(C)c1O`, the inhibition came to 16%.

Turning to `COc1ccc(S(=O)(=O)NCCCC2CCN(CCCCCNC(=O)C=Cc3ccc(Cl)c(Cl)c3)CC2)cc1`, the inhibition came out at 0.8%.

For `COc1cc2c(cc1OC)CN(CCc1ccc(NC(=O)c3cc4cc(OC(F)(F)F)ccc4[nH]3)cc1)CC2`, the inhibition is 3.67%.

For `c1ccc(Oc2ccc(Nc3ccnc(Nc4cccc(CNCCCN5CCOCC5)c4)n3)cc2)cc1`, the inhibition was -2.31%.

On to `COc1ccc(CCCc2nc(N)nc(N)c2-c2ccc(Cl)cc2)cc1`, for which the inhibition was 6.84%.

Turning to `COc1ccc(S(=O)(=O)N(CCCN2CCN(C)CC2)Cc2csc(-c3ccc(CNCc4ccccc4)cc3)n2)cc1`, the inhibition turned out to be 2.47%.

As for `CCCc1cc(NCC)nc(Nc2ccc(F)cc2)n1`, the inhibition was found to be 6.64%.

For the compound `CN1CCC(Oc2ccc(NC(=O)c3ccc4c(=O)n(Cc5ccccc5)cnc4c3)cc2Cl)CC1`, the inhibition worked out at 57.4%.

Consider `CCOc1ccc2nc3cc(NC(=O)c4ccco4)ccc3c(N)c2c1`, for which the inhibition stood at 3.27%.

Consider `COc1ccc2c(ccc3c2ncc2c(=O)n(-c4ccccc4)[nH]c23)c1`, for which the inhibition was -1.2%.

Turning to `Cc1cccc2c(/C=C/C(=O)NC3CCC(CCN4CCc5ccc(C#N)cc5CC4)CC3)c[nH]c12` (stereo not given), the inhibition came out at 8.44%.

Regarding `CSc1ccc2ccccc2c1CNCCCCCCNCc1c(SC)ccc2ccccc12`, the inhibition came to 0.13%.

For the compound `Cc1cc(=NN=Cc2cccc(F)c2)c2cccc(C)c2[nH]1`, the inhibition is 3.31%.

Turning to `O=C(Nc1ccc(OC2CCN(Cc3ccco3)CC2)c(Cl)c1)c1ccc2ncccc2c1`, the inhibition was determined as 2.97%.

As for `Cc1ccc(NC(=O)C(C)Sc2nnc(-c3ccccc3Br)[nH]2)cc1` (stereo not given), the inhibition is -2.48%.

Consider `Cc1cc(N[C@@H](Cc2ccccc2)C(=O)Nc2ccccc2)nc(NCCc2cccnc2)n1`, for which the inhibition is 11%.
